Assay outcomes deposited in PubChem by several laboratories.
Shown are actives, neighbours in structure and some others; about 2.9% of the full set was active somewhere.
Peg3 prom inh: Peg3 promoter-driven luciferase inhibitors, primary screen, cell-based, HeLa, luciferase luminescence. HeLa PEG-Prom luciferase reporter, overnight. inhibition, % at 20 µM. actives 1.7% (n = 360,000);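 active = inhibition of at least 50% at 20 µM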
MITF TRPM1 inh: inhibitors of MITF-dependent TRPM1 promoter reporter, primary screen, cell-based, SK-MEL-5, single point, luciferase. SK-MEL-5 TRPM1 promoter luciferase, 24 h. inhibition, % at 12.5 µM. actives 0.83% (n = 330,000). AID 488899, 2010;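 active = mean inhibition across replicates of 60% or more, whatever share of single replicates reaches that level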
Shn3 3UTR inh: reduction of Shn3 3'UTR firefly luciferase signal, primary screen, Schnurri-3 inhibitor project, cell-based, Clone20 osteoblasts, set 2 | Clone20 osteoblast Shn3 3'UTR firefly luciferase, 24 h | inhibition, % at 12.5 µM | actives 0.52% (n = 360,000);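 active = mean inhibition of at least 75% with every replicate also reaching 75%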;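 also: 0% = median of neutral control wells and 100% = pilot-screen positive control compound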
EBV LMP1 NFkB: EBV LMP1-driven NF-kappaB luciferase reporter inhibitors, primary screen, cell-based, luminescence, single point. LMP1-induced NF-kappaB luciferase reporter cells. inhibition, % at 12.5 µM. actives 0.69% (n = 350,000); in the data active = inhibition above about 41%;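 also: 0% = neutral control wells and 100% = reference inhibitor control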
KKLEB tox: cytotoxicity in KKLEB CF airway cells, primary screen, cytotoxicity control for CF NF-kB inhibitor project, cell-based, uHTS, fluorescence assay plates; KKLEB CF airway cells viability, ATPlite luminescence, overnight; hits give low values; cells stimulated with P. aeruginosa culture filtrate; activity change (cytotoxicity), % at 5 µM; actives 0.36% (n = 360,000);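 active = corrected activity change at or below -50% at 5 µM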
CF NFkB inh: inhibitors of PAF-induced NF-kB signaling, primary screen, cell-based, GFP fluorescence, uHTS. KKLEB NF-kB-GFP reporter, GFP fluorescence overnight. inhibition, % at 5 µM. actives 0.86% (n = 360,000);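 active = at least 50% inhibition at 5 µM, scaled per plate between neutral and stimulator controls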;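 also: PAF is a Pseudomonas aeruginosa culture filtrate used as stimulus; plate controls were PAF-stimulated DMSO wells for no effect and unstimulated DMSO wells for full effect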
Numbers without * were called inactive; ? = inconclusive; · = no result given.

SMILES	Peg3 prom inh	MITF TRPM1 inh	Shn3 3UTR inh	EBV LMP1 NFkB	KKLEB tox	CF NFkB inh
Cc1nc2c(c(C)nn2-c2ccccc2)c(C)c1CCC(=O)Nc1ccc(CN2CCCC2)cc1	55*	-6	12	7	-5	32
CCCCC(=O)N(C)c1c(C)nc2ccc(C(=O)N3CCNC(=O)C3)cn12	-1	·	5	·	-6	-11
CC[N+]1(C)CCC(O)(/C=C/c2ccccc2)C(C(=O)/C=C/c2ccccc2)C1 (stereo not drawn)	97*	66*	99*	-3	-15	40
CN(C)CCOc1ccc(-c2c(-c3ccccc3)sc3ccccc23)cc1	100*	61*	37	-17	-89*	82*
Cc1cc(NC(=O)c2ccc(C)s2)n(-c2nc3ccccc3[nH]2)n1	31	-7	16	67*	-14	-1
CNc1ncnc(Sc2nc(N)nc3nc[nH]c23)c1[N+](=O)[O-]	48	71*	-3	0	5	4
Cc1cccc(CN2CCc3c([nH]c4ccccc34)C2)c1	17	18	-2	13	5	-5
Cc1ccc(C(O)c2ncc(-c3ccccc3Cl)[nH]2)c(C)c1 (stereo not drawn)	-25	·	2	·	0	3
CC(C)N(CCC(=O)c1ccc2ccccc2c1)Cc1ccccc1	27	0	94*	7	-1	24
O=C(N/N=C\c1cc(Cl)ccc1O)c1ccc(S(=O)(=O)N2CCCCC2)cc1	44	66*	91*	23	-18	14
Cc1nnsc1C(=O)N/N=C/c1ccc2ccccc2c1O	44	69*	81	48*	-2	1
Cn1c(/C(C#N)=C/c2cccc(O)c2)nc2ccccc21	-162	-15	-54	-4	4	-4
O=C(Cc1ccc(-c2ccccc2)cc1)Nc1ccccn1	-122	-63	-40	-2	-19	20
CCC1CCCCN1C(=O)CCCOc1ccccc1 (stereo not drawn)	-130	-48	-8	-23	-6	8
CC(C)C[C@@H](CN)NC(=O)c1nc[nH]c1C(=O)N[C@@H](C)C(=O)CNC[C@H](C)NC(=O)c1nc[nH]c1C(=O)N[C@@H](C)C(=O)O	-1	-5	2	5	21	-25
CC(C)[Si]1(C(C)C)OCC2OC(n3cnc4c(N)ncnc43)C(N)C2O[Si](C(C)C)(C(C)C)O1 (stereo not drawn)	43	-5	8	0	-13	47
Cc1nc2sc(-c3ccccc3)cc2c(=O)n1-n1cccc1	-293	-109	-32	-58	2	-3
COc1cccc(/C=N/NC(=S)Nc2cccc(S(=O)(=O)N(C)C)c2)c1	-10	-7	7	-1	1	-5
CC(=O)Nc1ccc(C(=O)N2CCCCC2c2cc(C(=O)N3CCOCC3)no2)cc1 (stereo not drawn)	-5	·	-8	·	2	-2
Cc1cc(NC(=O)CCS(=O)(=O)c2nc(-c3ccccc3)cc(C(F)(F)F)n2)no1	106*	85*	65	-26	-33	76*
C#CCOCCOCCOCCNc1nc(N2CCN(C(=O)CCCCCCCCCCNC(=O)Cn3cc(CCCCCN)nn3)CC2)nc(N2CCN(C(=O)CCCCCCCCCCNC(=O)[C@@H](CCSC)n3cc(CCO)nn3)CC2)n1	77*	35	5	5	5	-10
O=C(NCc1cccs1)c1nc2c(nnn2Cc2ccccc2Cl)c(=O)[nH]1	104*	76*	7	76*	-76*	88*
COC(=O)c1[nH]c2ccc(C)cc2c1NC(=O)NC1CCCCC1	11	13	8	73*	1	-6
CCOC(=O)C1(C)CCN1C(=O)c1ccc(C)cc1 (stereo not drawn)	4	·	-7	·	3	14
COc1ccc(NC(=O)c2cccc3c(-c4cnn(C)c4)coc23)cc1	-67	·	-52	·	7	-13
SMILES	Peg3 prom inh	MITF TRPM1 inh	Shn3 3UTR inh	EBV LMP1 NFkB	KKLEB tox	CF NFkB inh
CCCCCc1cc(=O)oc2c(C(CCN(CC)CC)c3cc(OC)c(OC)c(OC)c3)c(OC)cc(OC)c12 (stereo not drawn)	105*	93*	21	0	-11	12
O=C(/C=C/c1ccccc1)CCN1CCCCC1	105*	11	80	-4	3	-67
COc1cccc(/C=N/NC(=O)c2c(C)nc3ccc(Br)cn23)c1O	49	67*	?	63*	-10	16
c1ccc(-c2sc3ccccc3c2-c2ccc(OCCN3CCCCC3)cc2)cc1	-1	-9	0	-3	-11	-8
O=C(Cc1ccc(NC(=O)C2CCN(C(=O)C3CCCC3)CC2)cc1)Nc1ccc(C(=O)N2CCOCC2)cc1	-3	-3	-9	0	10	-21
Cc1cn([C@H]2C[C@H](O)[C@@H](/C=C/C(=O)NCCC(c3ccccc3)c3ccccc3)O2)c(=O)[nH]c1=O	-22	·	0	·	-2	-10
CCOc1ccccc1-c1cncc(NC)n1	6	·	-5	·	11	-18
O=C(c1cn(-c2ccccc2)nc1-c1ccccc1)n1nnc2ccccc21	30	13	35	-3	-10	32
Cc1cc(C)c(C#N)c(SCc2nnc(-c3ccccc3)o2)n1	38	77*	60	59*	-18	8
COc1cccc(/C=N/NC(=O)c2cc3c(OC)ccc(OC)c3[nH]2)c1O	52*	21	94*	15	-8	8
CCCNC(=O)c1cc(C2CCCN(S(=O)(=O)c3cccs3)C2)on1 (stereo not drawn)	-8	·	4	·	0	-3
CCOc1ccc2c(c1)C(=NNC(=O)c1ccncc1)c1cc(OCC)ccc1-2	55*	0	-8	11	10	-39
Oc1ccc(C[C@H]2CNCCN2CCc2cccc3ccccc23)cc1	-3	-4	9	1	0	6
CC(C)CCNc1nc(-c2ccco2)c2c(c1C#N)CCCC2	15	8	2	-7	8	29
CC1CCCCC1NC(=O)NC(=O)COC(=O)c1nccnc1N (stereo not drawn)	3	-11	-5	2	11	-16
O=C1C=CC2(C=C1)O[C@H](Cc1ccccc1)[C@@H](Cc1ccccc1)O2	108*	97*	97*	87*	-98*	96*
N#CC1=C(N)OC2=C(C(=O)CCC2)C12C(=O)N1CCCc3cccc2c31 (stereo not drawn)	-1	12	16	84*	-8	13
Cc1c(C(C)C)c(=O)n(-c2ccc(S(=O)(=O)N3CCOCC3)cc2)n1C	12	11	-5	0	-7	4
O=C1OCC2=C1C(c1ccc3c(c1)OCO3)c1cc3c(cc1O2)OCO3 (stereo not drawn)	24	2	-7	59*	-1	14
CCNC(=S)N/N=C/c1ccc(C(=O)O)cc1	8	3	-7	2	8	9
